# Measurements as given in the supplement of paper PMC8728848.
# This is one part of a sample in which the strongest signals are shown more often than they occur.
# Experiments:
# Experiment in all cases: glycan array binding signal (z-score within array); higher = stronger binding
# Settings in all cases: glycan notation: IUPAC condensed, linker removed
# [1] = system: Neu5Ac(a2-3)Gal(b1-4)GlcNAc
# Outline: (§1)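 The binding signal is a Z-score computed within each array and averaged over linkers. Arrays of the same protein sequence at different concentrations or buffers were also averaged together. Data originate from 3228 arrays in the Consortium for Functional Glycomics database, kept only where the protein sequence was available.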
# [2] = system: Neu5Ac(a2-3)Gal6S(b1-4)GlcNAc
# Outline: as §1
# [3] = system: Neu5Ac(a2-3)Gal(b1-4)[Fuc(a1-3)]GlcNAc(b1-3)Gal(b1-4)GlcNAc
# Outline: as §1
# [4] = system: Neu5Ac(a2-3)[Neu5Ac(a2-6)]GalNAc
# Outline: as §1
# [5] = system: Neu5Ac(a2-3)Gal(b1-4)[Fuc(a1-3)]GlcNAc(b1-3)Gal(b1-4)[Fuc(a1-3)]GlcNAc(b1-3)Gal(b1-4)Glc
# Outline: as §1
# [6] = system: Neu5Ac(a2-3)Gal(b1-4)[Fuc(a1-3)]GlcNAc6S(b1-3)Gal(b1-4)Glc
# Outline: as §1
# [7] = system: Neu5Ac(a2-6)Gal(b1-4)GlcNAc(b1-2)Man(a1-3)[Neu5Ac(a2-6)Gal(b1-4)GlcNAc(b1-2)Man(a1-6)]Man(b1-4)GlcNAc(b1-4)GlcNAc
# Outline: as §1
# [8] = system: Neu5Ac(a2-3)Gal(b1-4)[Fuc(a1-3)]GlcNAc(b1-3)Gal(b1-4)[Fuc(a1-3)]GlcNAc(b1-3)Gal(b1-4)[Fuc(a1-3)]GlcNAc
# Outline: as §1
# [9] = system: Neu5Ac(a2-3)Gal(b1-4)[Fuc(a1-3)]GlcNAc(b1-3)GalNAc
# Outline: as §1
# [10] = system: Neu5Ac(a2-3)[GalNAc(b1-4)]Gal(b1-4)Glc
# Outline: as §1
# [11] = system: Neu5Ac(a2-6)Gal(b1-4)GlcNAc(b1-2)Man(a1-3)[GlcNAc(b1-2)Man(b1-4)GlcNAc(b1-2)Man(a1-6)]Man(b1-4)GlcNAc(b1-4)GlcNAc
# Outline: as §1
# [12] = system: Neu5Ac(a2-6)Gal(b1-4)GlcNAc(b1-2)Man(a1-3)[Neu5Ac(a2-6)Gal(b1-4)GlcNAc(b1-2)Man(a1-6)]Man(b1-4)GlcNAc(b1-4)[Fuc(a1-6)]GlcNAc
# Outline: as §1
# [13] = system: Neu5Ac(a2-3)Gal(b1-4)[Fuc(a1-3)]GlcNAc(b1-6)[Gal(b1-3)]GalNAc
# Outline: as §1
# [14] = system: Neu5Ac(a2-3)Gal(b1-4)[Fuc(a1-3)]GlcNAc
# Outline: as §1
# [15] = system: Neu5Ac(a2-3)Gal6S(b1-4)[Fuc(a1-3)]GlcNAc6S(b1-3)Gal(b1-4)Glc
# Outline: as §1
# [16] = system: Neu5Ac(a2-6)Gal(b1-4)GlcNAc(b1-2)Man(a1-3)[Neu5Gc(a2-6)Gal(b1-4)GlcNAc(b1-2)Man(a1-6)]Man(b1-4)GlcNAc(b1-4)GlcNAc
# Outline: as §1
# Neu5Ac(a2-3)GalNAc = system: Neu5Ac(a2-3)GalNAc
# Outline: as §1
substance,measurement,setting,value
Epa22,glycan array binding signal (z-score),[1],0.352
same,glycan array binding signal (z-score),[2],-0.771
LcI (Legionella pneumophila),glycan array binding signal (z-score),[3],0.401
same,glycan array binding signal (z-score),[4],-0.437
"MIC3-MAR5 (Eimeria tenella), B6VCV4",glycan array binding signal (z-score),[5],0.92
same,glycan array binding signal (z-score),[6],2.08
same,glycan array binding signal (z-score),[7],1.71
AgI/II Vhelical-GFP (Streptococcus mutans),glycan array binding signal (z-score),[8],-0.178
"SpGH101 (Streptococcus pneumoniae), Q8DR60",glycan array binding signal (z-score),[9],1.68
same,glycan array binding signal (z-score),[2],-0.178
same,glycan array binding signal (z-score),[10],-0.199
same,glycan array binding signal (z-score),[4],-0.195
same,glycan array binding signal (z-score),[11],0.015
"Wza (Escherichia coli), P0A930",glycan array binding signal (z-score),[9],1.12
same,glycan array binding signal (z-score),[12],-0.578
AgI/IIC123-GFP (Streptococcus mutans),glycan array binding signal (z-score),[13],0.09
"SiiE (Salmonella typhimurium), A0A0H3NVH0",glycan array binding signal (z-score),[14],0.224
"MIC3-MAR1b (Eimeria tenella), B6VCV4",glycan array binding signal (z-score),[14],-0.346
same,glycan array binding signal (z-score),[15],0.282
same,glycan array binding signal (z-score),[7],4.75
same,glycan array binding signal (z-score),[16],0.504
"BambL (Burhholderia ambifaria), Q0B4G1",glycan array binding signal (z-score),Neu5Ac(a2-3)GalNAc,-0.313
